Shown are actives, neighbours in structure and some others; about 11% of the full set was active somewhere.
SW480 rereplic: DNA re-replication induction in SW480 cells; SW480 DNA re-replication, Hoechst DNA content imaging, 48 h; Potency, µM (series often up to 46.1 µM), most hits filed as activators; 340,000 tested, 1.8% active; AID 624297; note: nearly all actives have a fitted effect of over 55% in size
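Image-based DNA-content assay: after two days of treatment, nuclei were labelled with the DNA dye Hoechst and imaged, and hits were compounds raising the count of nuclei showing high fluorescence intensity.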
IL-1B inflam inh: inhibitors of inflammasome signaling (IL-1 beta secretion). THP-1 LPS/ATP IL-1B secretion, AlphaLISA, 16 h; hits give low values. activity change, % at 57.5 µM. 360,000 tested, 4.7% active. AID 743279; in the data active = activity change below about -50%; inconclusive = mostly about -30% to -49%
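THP-1 cells pretreated 1 hr with compounds (up to 57.5 uM final), then stimulated with LPS (250 ng/mL final) plus ATP (1.25 mM final); secreted IL-1B measured by AlphaLISA after 16 hr, decreased signal indicating inhibition.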
VP16 counter: counter-screen for ROR gamma inhibitors: Gal4-VP16 reporter | Drosophila S2 Gal4-VP16 UAS-luciferase, luminescence, 20 h | 310,000 tested, 3.5% active | Potency, µM (series often up to 53.6 µM), actives largely listed as inhibitors;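 note: Gal4-VP16 expression switched on by copper sulfate through the metallothionein promoter; nearly all actives have a fitted effect of over 50% in size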
RORg inh: blocks mouse ROR gamma transcriptional activity; P51450; Drosophila S2 Gal4-RORgamma UAS-luciferase reporter, 20 h; Potency, µM (doses to about 53.6 µM), usual class: inhibitors; 310,000 tested, 5.4% active; note: nearly all actives have a fitted effect of over 60% in size
Target sequence (P51450 whole entry, looked up, the tested form may be a part): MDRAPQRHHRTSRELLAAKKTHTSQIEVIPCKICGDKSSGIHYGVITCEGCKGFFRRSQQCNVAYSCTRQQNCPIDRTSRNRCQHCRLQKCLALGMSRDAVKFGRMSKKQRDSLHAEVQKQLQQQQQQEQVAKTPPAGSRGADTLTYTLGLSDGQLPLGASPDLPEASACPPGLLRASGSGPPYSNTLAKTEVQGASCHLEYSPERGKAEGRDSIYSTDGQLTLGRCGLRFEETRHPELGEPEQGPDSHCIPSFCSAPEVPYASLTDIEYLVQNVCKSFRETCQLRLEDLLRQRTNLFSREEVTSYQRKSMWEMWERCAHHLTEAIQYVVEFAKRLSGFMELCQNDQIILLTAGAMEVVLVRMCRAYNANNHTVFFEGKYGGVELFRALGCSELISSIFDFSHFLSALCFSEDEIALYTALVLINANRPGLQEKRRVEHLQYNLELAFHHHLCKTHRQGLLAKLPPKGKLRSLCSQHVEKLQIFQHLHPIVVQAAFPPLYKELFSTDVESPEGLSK
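Drosophila Schneider cells stably carrying a metallothionein-driven Gal4 DBD–ROR gamma fusion and a UAS-Photinus luciferase reporter were exposed to compound for 1 hr, then induced with copper sulfate (700 uM final) for 20 hr at ambient temperature before luminescence reading.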
MCF10A rerep: DNA re-replication induction in MCF 10a cells | MCF 10A DNA re-replication, Hoechst nuclear intensity, 48 h | Potency, µM (titrated, usually from 46.1 µM), actives largely listed as activators | 350,000 tested, 2.9% active; note: nearly all actives have a fitted effect of over 50% in size
Hits are given with their value; – = inactive; ? = inconclusive; · = no result shown; [ ] = another dose, or the depositor's remark. Unless noted, calls come from the whole dose curve; as a rule, active = well fitted curve in the direction sought with a large enough effect; inconclusive = small, poorly fitted or top-dose-only effect, or another doubt; inactive = no such curve, though single readings can be large; an effect the other way counts as inactive or inconclusive.

SMILES | SW480 rereplic | IL-1B inflam inh | VP16 counter | RORg inh | MCF10A rerep
Cn1cc(CNC(=O)c2cc(COc3ccc4c(c3)CCCC4)on2)cn1 | – | – | – | ? | –
Cc1nc(N2CCN(c3ccccn3)CC2)c2c(C)c(C(=O)N3CCN(c4ccccc4F)CC3)sc2n1 | – | ? | – | – | 7.3µM
COc1cc(C(C[N+](=O)[O-])c2c(C)[nH]c3ccccc23)ccc1O (centres undefined) | – | – | – | – | –
COc1cc(NS(=O)(=O)c2ccc(N/C=C(\C#N)c3nc4cc(Cl)ccc4o3)cc2)nc(OC)n1 | ? | – | – | ? | ?
COc1cccc(CNn2c(-c3cccc(C)c3)nc3ccccc3c2=O)c1 | – | -70.7 | – | – | –
COC(=O)c1c(NC(=O)C(=O)N2CCCC2)sc2c1CC(C)(C)OC2 | – | – | – | – | –
CCc1nc2ccc(C(=O)Nc3ccc(OC)c(OC)c3)cn2c1N(C)Cc1cccs1 | · | – | · | · | ·
CC(=O)N1CCC2(CC1)CN(c1cccc(-c3ccccc3)c1)C2 | · | · | 13µM | – | ·
COc1ccccc1C(CNC(=O)COc1ccccc1C)N1CCCC1 (centres undefined) | – | – | · | · | –
O=[N+]([O-])c1cccc(-c2cn3ccccc3n2)c1 | – | – | – | – | –
S=C(NCCc1ccccn1)Nc1ccccc1 | – | – | ? | 20µM | –[9.22 µM]
O=C(NCCN1CCOCC1)c1cccc(S(=O)(=O)Nc2ccc(Br)cc2)c1 | – | – | · | · | –
CCOC(=O)C1=C(C)N(C)C(=S)NC1c1c(OCC)ccc2ccccc12 (centres undefined) | – | – | 18µM | 2.8µM | –
COc1ccc(/C=C/C(=O)NCC2COc3ccccc3O2)c(OC)c1 (centres undefined) | – | -59 | ? | – | –
N#Cc1ccc(-c2nc3ccccc3c(=O)n2O)cc1 | – | – | ? | 16µM | –
COc1cc2c(cc1OC)C1O[C@](c3ccsc3)(C2)OC2=C1C(=O)CC(C)(C)C2 | · | · | –[10 µM] | –[10 µM] | ·
NC(=O)c1cccc2c1-c1ccccc1/C2=N/NC(N)=S | – | – | ? | ? | –
Cc1ccccc1NC(=O)CSc1nnc(-c2ccco2)c(-c2ccco2)n1 | – | – | – | – | –
O=[N+]([O-])c1cc([N+](=O)[O-])c2c(=Nc3ccccc3)n(-c3ccccc3)n(O)c2c1 | ? | – | ? | 13µM | ?
N#C/C(=C\c1c[nH]c2ccccc12)C(N)=O | – | – | – | – | –
COc1ccccc1N(CC(O)CN1C(C)CCCC1C)S(=O)(=O)c1ccccc1 (centres undefined) | – | – | – | – | –
CCN(CC)C(=S)Nc1ccc(Cl)c(Cl)c1 | – | – | ? | 18µM | –
O=[N+]([O-])c1cccc(C(F)(F)F)c1 | · | · | – | – | ·
Cc1ccccc1S(=O)(=O)N1CCN(c2ccc3c(c2)C2CC3CCN2C(=O)OCc2ccccc2)CC1 (centres undefined) | · | – | · | · | ·
O=C(CCCCCNC(=O)c1ccccc1)N/N=C/c1ccccc1O | 5.8µM | – | 20µM | 6.31µM | ?
SMILES | SW480 rereplic | IL-1B inflam inh | VP16 counter | RORg inh | MCF10A rerep
O=S(=O)(c1ccccc1)N1CCC2(CCCN(c3ccncc3)C2)CC1 | · | · | ? | – | ·
COc1ccc(NC(=O)CN(C)C(=O)Cc2ccc(S(=O)(=O)N3CCOCC3)s2)cc1 | – | – | · | · | –
S=C(Nc1ccccc1)N1CCN(C/C=C/c2ccccc2)CC1 | – | – | ? | 11.2µM | –
COc1ccc(-c2c(-c3ccc(OC)c(C)c3O)n[nH]c2C)cc1 | – | ? | 11µM | 11µM | ?
COc1cccc(OCCn2cccc2/C=C2/C(=N)N3OC(C)=CC3=NC2=O)c1 | – | – | – | – | –
COCCCNC(=S)NNC(=O)c1cc(C2CC2)nc2ccccc12 | ? | – | ? | 2.8µM | –
COc1ccc(CNC(=O)c2cc(-c3cc(C)cc(C)c3O)n[nH]2)cc1 | ? | -68.5 | – | – | ?
NC(=S)Nc1ccccc1Br | – | – | 35.5µM | ? | –
CC(=O)Nc1ccc(NC(=O)CCCSc2nc3ccccc3s2)cc1 | – | – | 5µM | 7.1µM | –
N#CCC(=O)Nc1ccc(C(=O)OCc2ccccc2Oc2ccccc2)cc1 | ? | – | – | – | 21µM
O=C(NN1CCOCC1)c1cc(Cl)ccc1Cl | – | – | – | – | –
COC(=O)[C@@H]1CC[C@H](C)[C@@H](c2ccc(C)cc2)N1C(=O)c1ccc(/C=N\OC[C@@H](O)[C@H]2O[C@H]3OC(C)(C)O[C@H]3[C@@H]2O)cc1 | · | · | –[10 µM] | –[10 µM] | ·
CO[C@@H]1[C@@H](OC2OC(C)C(OC3CC(C)(O)C(OC(=O)CC(C)C)C(C)O3)C(N(C)C)C2O)[C@@H](CC=O)C[C@@H](C)C(=O)/C=C\C2O[C@H]2C[C@@H](C)OC(=O)C[C@H]1OC(C)=O (some centres undefined) | 19µM | · | – | – | 30µM
O=C(Nc1ccc2c(c1)CN(C(=O)Nc1ccc(F)cc1)CC2)c1ccccn1 | · | – | · | · | ·
CCn1c(SCC#N)nc2ccccc2c1=O | ? | – | – | – | –
C=CCN1C(=O)N(/C=C/C)c2cccc3cccc1c23 | – | – | – | – | 21µM
Fc1ccc(NC(=S)NCc2ccc3c(c2)OCO3)cc1 | – | – | ? | 11.2µM | –
Cc1ccc(-c2ccc(CO)o2)cc1N | – | – | – | – | –
O=C(Nc1ccc(F)c(Cl)c1)C1CCCC1 | 5.8µM | – | · | · | ?
Cc1sc(NC(=O)c2c(F)cccc2F)nc1-c1ccccc1 | ? | – | – | ? | ?
CCCC[C@@H]1C[C@H]1C(NC(=O)c1ccc(C(F)(F)F)cc1)c1ccc(C(=O)OC)cc1 (some centres undefined) | · | · | – | – | ·
Cc1[nH][nH]c(=O)c1C(c1ccc(O)c(Br)c1)c1c(C)[nH][nH]c1=O | – | -73.3 | – | – | ?
CC1=CN2C(=N)/C(=C\c3cn(CCCOc4ccccc4)c4ccccc34)C(=O)N=C2S1 | · | – | 5µM | 7.1µM | 3.7µM
CN1OC[C@@H]2CN[C@H](c3ccc(-c4cc5ccccc5o4)cc3)C[C@@H]21 | · | – | · | · | ·
COc1ccc(NC(=O)COC(=O)c2ccc(OC)c(S(=O)(=O)N3CCCC3)c2)cc1OC | – | – | · | · | –
COc1ccccc1-c1nnc(SCC(=O)Nc2nc(-c3ccccc3)cs2)n1C | – | – | – | ? | ?
CC1CCN(CCCCOc2ccc([N+](=O)[O-])cc2)CC1 | – | – | – | – | –
N#C/C(=C\c1c(N(Cc2ccccc2)Cc2ccccc2)nc2ccccn2c1=O)C(N)=O | – | ? | 7.1µM | ? | –

Screening results: PubChem BioAssay, National Center for Advancing Translational Sciences (NCATS)
